Calls of active or inactive are those of the source. How the source made its calls: active means hit-call score of the fitted dose curve at least 0.9, where 1 is the maximum; inactive means score below 0.9.
How the values were obtained:
[1] = ATG_M_32_CIS: Attagene CIS-FACTORIAL HepG2 Assay for M32 Transcription Factor (Internal Marker) (AID 2282949); details: HepG2 Attagene cis-factorial M32 reporter, mRNA; actives raise or lower the signal;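 further: background control marker of the multiplexed CIS panel rather than a real target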
Procedure, shortened: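 Using DMSO as baseline, bidirectional curve fits were applied to reporter mRNA signals. These came from transiently transfected HepG2 cells exposed for 24 h, with RNA analysed by RT-PCR, FAM primer extension, HpaI digestion and CE.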

[2] = ATG_M_06_CIS: Attagene CIS-FACTORIAL HepG2 Assay for M06 Transcription Factor (Internal Marker) (AID 2282950); details: HepG2 Attagene CIS-FACTORIAL M06 internal marker reporter; actives raise or lower the signal
Procedure, shortened: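 Fluorescence-labelled RT-PCR products from cis-promoter reporter units, cut with HpaI and resolved by capillary electrophoresis, give the signal. Cells are human HepG2, dosed for 24 h. Serves as background control, fitted relative to DMSO.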

[3] = molecular target: Hypoxia-inducible factor 1-alpha (Homo sapiens) (UniProt Q16665); assay: ATG_HIF1a_CIS: Attagene CIS-FACTORIAL HepG2 Assay for human Hypoxia Inducible Factor 1 (HIF1A) (AID 2282951); details: HepG2 Attagene cis-factorial HIF1a reporter transcription; actives raise or lower the signal
Sequence of Hypoxia-inducible factor 1-alpha (Homo sapiens) (Q16665 whole entry, looked up): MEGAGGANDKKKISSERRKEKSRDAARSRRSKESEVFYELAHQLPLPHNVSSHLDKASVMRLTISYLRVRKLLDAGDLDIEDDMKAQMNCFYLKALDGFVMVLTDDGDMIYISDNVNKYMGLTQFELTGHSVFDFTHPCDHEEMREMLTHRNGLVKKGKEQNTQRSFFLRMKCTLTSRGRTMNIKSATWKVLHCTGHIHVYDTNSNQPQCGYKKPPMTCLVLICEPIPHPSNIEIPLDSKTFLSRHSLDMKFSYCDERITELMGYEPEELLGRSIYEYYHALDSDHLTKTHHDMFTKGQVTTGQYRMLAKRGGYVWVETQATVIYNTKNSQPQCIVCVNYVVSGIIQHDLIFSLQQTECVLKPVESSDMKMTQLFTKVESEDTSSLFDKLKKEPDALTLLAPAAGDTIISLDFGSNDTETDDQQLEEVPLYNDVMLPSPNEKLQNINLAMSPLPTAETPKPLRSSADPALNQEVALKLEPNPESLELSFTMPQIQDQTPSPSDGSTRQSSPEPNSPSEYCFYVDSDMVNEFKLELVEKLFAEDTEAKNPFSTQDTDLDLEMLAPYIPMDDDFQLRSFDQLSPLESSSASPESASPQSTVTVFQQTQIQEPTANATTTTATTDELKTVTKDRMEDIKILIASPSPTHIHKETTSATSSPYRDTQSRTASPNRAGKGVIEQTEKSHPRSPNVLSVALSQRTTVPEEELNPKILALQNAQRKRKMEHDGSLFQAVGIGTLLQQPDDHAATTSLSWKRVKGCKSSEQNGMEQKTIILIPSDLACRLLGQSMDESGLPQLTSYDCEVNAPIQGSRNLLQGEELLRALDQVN
Procedure, shortened: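 Measures endogenous transcription-factor activity through cis-regulated reporter mRNA in HepG2. Cells dosed 24 h; transcripts quantified by RT-PCR with 6-FAM-labelled products separated by capillary electrophoresis; DMSO serves as negative control.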

[4] = molecular target: Hepatocyte nuclear factor 6 (Homo sapiens) (UniProt Q9UBC0); assay: ATG_HNF6_CIS: Attagene CIS-FACTORIAL HepG2 Assay for human Hepatocyte Nuclear Factor 6 (HNF6) (AID 2282952); details: HepG2 Attagene cis-factorial HNF6 reporter transcription; actives raise or lower the signal
Sequence of Hepatocyte nuclear factor 6 (Homo sapiens) (Q9UBC0 whole entry, looked up): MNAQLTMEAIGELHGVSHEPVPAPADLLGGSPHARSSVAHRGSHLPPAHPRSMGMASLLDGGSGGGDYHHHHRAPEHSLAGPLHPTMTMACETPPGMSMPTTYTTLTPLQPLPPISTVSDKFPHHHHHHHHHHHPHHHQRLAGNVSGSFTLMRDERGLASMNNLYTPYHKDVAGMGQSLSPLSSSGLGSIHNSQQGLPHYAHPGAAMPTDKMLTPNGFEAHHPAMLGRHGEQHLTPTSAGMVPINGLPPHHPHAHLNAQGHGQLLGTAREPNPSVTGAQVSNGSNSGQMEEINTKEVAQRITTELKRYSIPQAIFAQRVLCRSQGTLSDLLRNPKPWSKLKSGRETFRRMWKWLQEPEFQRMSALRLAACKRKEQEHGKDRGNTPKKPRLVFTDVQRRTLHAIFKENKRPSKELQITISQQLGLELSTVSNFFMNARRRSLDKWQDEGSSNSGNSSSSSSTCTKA
Procedure, shortened: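 Endogenous transcription factor activity in human HepG2 liver cells was captured through cis-regulated reporter constructs. After 24 h treatment, reporter mRNA was measured by RT-PCR with capillary electrophoresis, and activity was fitted in both directions relative to DMSO.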

[5] = molecular target: Heat shock factor protein 1 (Homo sapiens) (UniProt Q00613); assay: ATG_HSE_CIS: Attagene CIS-FACTORIAL HepG2 Assay for human Heat Shock Transcription Factor 1 (HSE) (AID 2282953); details: HepG2 HSE cis-reporter, Attagene RNA transcription; actives raise or lower the signal
Sequence of Heat shock factor protein 1 (Homo sapiens) (Q00613 whole entry, looked up): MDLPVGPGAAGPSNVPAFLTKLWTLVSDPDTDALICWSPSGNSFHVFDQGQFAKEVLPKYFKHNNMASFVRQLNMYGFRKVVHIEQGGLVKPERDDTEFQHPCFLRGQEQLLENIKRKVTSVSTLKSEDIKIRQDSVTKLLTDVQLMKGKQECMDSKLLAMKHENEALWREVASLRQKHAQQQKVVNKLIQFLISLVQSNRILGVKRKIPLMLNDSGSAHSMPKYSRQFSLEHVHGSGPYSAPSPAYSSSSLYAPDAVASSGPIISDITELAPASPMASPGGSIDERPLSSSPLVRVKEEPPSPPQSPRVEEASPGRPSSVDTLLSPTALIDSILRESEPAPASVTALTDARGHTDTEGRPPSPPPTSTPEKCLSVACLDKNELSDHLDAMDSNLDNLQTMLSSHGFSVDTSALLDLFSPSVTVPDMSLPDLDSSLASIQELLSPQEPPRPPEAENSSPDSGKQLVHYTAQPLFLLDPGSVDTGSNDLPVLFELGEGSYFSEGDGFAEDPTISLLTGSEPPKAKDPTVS
Procedure, shortened: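 After a 24 h incubation with test chemical, transfected HepG2 cells were harvested for RNA; reporter transcripts were measured by RT-PCR and capillary electrophoresis. Values reflect gain or loss of signal relative to DMSO.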

[6] = ATG_MRE_CIS: Attagene CIS-FACTORIAL HepG2 Assay for human Metal Responsive Element (MRE) (AID 2282954); details: HepG2 MRE cis-reporter transcription, Attagene multiplex; actives raise or lower the signal
Procedure, shortened: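 Multiplexed cis-reporter assay in human HepG2 liver cells, 24 h incubation with test chemical. Reporter transcripts measured by RT-PCR and capillary electrophoresis; values from bidirectional curve fitting versus DMSO.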

[7] = ATG_PBREM_CIS: Attagene CIS-FACTORIAL HepG2 Assay for human Phenobarbital-responsive Enhancer Module (PBREM) (AID 2282955); details: HepG2 PBREM cis-reporter, Attagene multiplexed transcription; actives raise or lower the signal
Procedure, shortened: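 Fluorescence of labelled reporter cDNA fragments, resolved by capillary electrophoresis, gives mRNA induction in transfected HepG2 cells treated for 24 h; DMSO serves as negative control and baseline.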

[8] = molecular target: Paired box protein Pax-6 (Homo sapiens) (UniProt P26367); assay: ATG_Pax6_CIS: Attagene CIS-FACTORIAL HepG2 Assay for human Paired Box 6 (PAX6) (AID 2282956); details: HepG2 CIS-FACTORIAL PAX6 reporter transcription, RNA readout; actives raise or lower the signal
Sequence of Paired box protein Pax-6 (Homo sapiens) (P26367 whole entry, looked up): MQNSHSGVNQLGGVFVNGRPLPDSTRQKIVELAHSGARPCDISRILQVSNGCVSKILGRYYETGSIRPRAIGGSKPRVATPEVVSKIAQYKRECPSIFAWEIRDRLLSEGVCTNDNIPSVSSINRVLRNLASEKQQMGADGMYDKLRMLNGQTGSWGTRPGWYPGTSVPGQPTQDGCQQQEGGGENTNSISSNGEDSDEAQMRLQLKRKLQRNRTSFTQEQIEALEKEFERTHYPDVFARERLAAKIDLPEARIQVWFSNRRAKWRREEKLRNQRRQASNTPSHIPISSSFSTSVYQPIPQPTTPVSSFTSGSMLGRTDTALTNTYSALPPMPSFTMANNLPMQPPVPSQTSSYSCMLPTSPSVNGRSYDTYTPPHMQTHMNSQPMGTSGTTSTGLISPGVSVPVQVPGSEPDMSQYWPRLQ
Procedure, shortened: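 DMSO-referenced bidirectional fits of reporter mRNA fluorescence; HepG2 with transient cis-promoter MRTUs, 24 h post-dose, RT-PCR plus capillary electrophoresis detection.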

[9] = ATG_PXRE_CIS: Attagene CIS-FACTORIAL HepG2 Assay for human Pregnane X Receptor Element (PXRE) (AID 2282957); details: HepG2 Attagene CIS-FACTORIAL PXRE reporter, mRNA; actives raise or lower the signal
Procedure, shortened: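 Endogenous transcription factor activity in HepG2 was gauged through induction of reporter mRNA driven by a cis-regulating promoter element, sampled 24 h post-treatment. Activity was fitted in both directions against DMSO negative control.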

[10] = ATG_PPRE_CIS: Attagene CIS-FACTORIAL HepG2 Assay for human Peroxisome Proliferator-activated Response Element (PPRE) (AID 2282958); details: HepG2 PPRE cis-element reporter, Attagene transcription factor profiling; actives raise or lower the signal
Procedure, shortened: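 Cells are first transfected transiently with the multiplexed reporter library, then dosed for 24 h. Total RNA is reverse-transcribed, amplified, fluorescently end-labeled and HpaI-cut before capillary electrophoresis; activity is fitted bidirectionally against DMSO controls.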

[11] = ATG_RORE_CIS: Attagene CIS-FACTORIAL HepG2 Assay for human RAR-related Orphan Receptor Element (RORE) (AID 2282959); details: HepG2 Attagene cis-factorial RORE reporter, mRNA; actives raise or lower the signal
Procedure, shortened: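 Cells were HepG2 carrying transfected cis-regulated reporter constructs, dosed for 24 hours. Total RNA was reverse-transcribed and reporter cDNA amplified, fluorescently labeled and sized by capillary electrophoresis. Activity was fitted bidirectionally relative to DMSO.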

[12] = ATG_Sox_CIS: Attagene CIS-FACTORIAL HepG2 Assay for human SRY-box transcription factor (SOX) (AID 2282960); details: HepG2 Attagene cis-factorial SOX reporter, mRNA; actives raise or lower the signal
Procedure, shortened: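 Transient MRTU transfection of HepG2; 24 h compound incubation; TriZol RNA, oligo(dT) RT, PCR, 6-FAM primer extension, HpaI cut, CE. Bidirectional fit, DMSO = baseline.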

[13] = molecular target: Transcription factor Sp1 (Homo sapiens) (UniProt P08047); assay: ATG_Sp1_CIS: Attagene CIS-FACTORIAL HepG2 Assay for human Specificity Protein 1 (Sp1) (AID 2282961); details: HepG2 Sp1 cis-reporter transcription, actives raise or lower the signal
Sequence of Transcription factor Sp1 (Homo sapiens) (P08047 whole entry, looked up): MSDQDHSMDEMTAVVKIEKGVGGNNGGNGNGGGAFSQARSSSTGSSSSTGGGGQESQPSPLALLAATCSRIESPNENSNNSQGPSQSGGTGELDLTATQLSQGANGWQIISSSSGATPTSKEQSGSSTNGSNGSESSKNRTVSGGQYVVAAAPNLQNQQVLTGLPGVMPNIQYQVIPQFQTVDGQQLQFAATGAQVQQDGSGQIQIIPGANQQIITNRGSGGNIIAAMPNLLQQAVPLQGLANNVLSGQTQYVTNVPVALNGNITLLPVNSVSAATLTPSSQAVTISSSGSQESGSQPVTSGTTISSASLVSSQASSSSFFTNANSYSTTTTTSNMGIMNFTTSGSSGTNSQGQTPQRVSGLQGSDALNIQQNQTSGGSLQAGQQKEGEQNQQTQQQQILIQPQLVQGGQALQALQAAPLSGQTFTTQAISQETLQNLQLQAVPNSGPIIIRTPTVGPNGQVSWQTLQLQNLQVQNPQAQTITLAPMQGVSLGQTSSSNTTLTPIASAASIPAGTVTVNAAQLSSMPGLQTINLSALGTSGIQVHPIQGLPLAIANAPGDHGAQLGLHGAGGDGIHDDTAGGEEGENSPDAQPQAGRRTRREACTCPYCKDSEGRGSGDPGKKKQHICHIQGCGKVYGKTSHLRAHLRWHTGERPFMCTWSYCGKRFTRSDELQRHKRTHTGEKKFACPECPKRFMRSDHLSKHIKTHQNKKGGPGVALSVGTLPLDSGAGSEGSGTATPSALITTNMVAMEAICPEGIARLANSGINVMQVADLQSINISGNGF
Procedure, shortened: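 Endogenous Sp1 activity was gauged in human liver HepG2 cells bearing transfected reporter units under a cis-regulating promoter. After 24 h dosing, reporter mRNA was quantified by RT-PCR with capillary electrophoresis, and activity fitted bidirectionally versus DMSO.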

[14] = molecular target: Signal transducer and activator of transcription 3 (Homo sapiens) (UniProt P40763); assay: ATG_STAT3_CIS: Attagene CIS-FACTORIAL HepG2 Assay for human Signal Transducer and Activator of Transcription 3 (STAT3) (AID 2282963); details: HepG2, Attagene cis-factorial STAT3 reporter transcription; actives raise or lower the signal
Sequence of Signal transducer and activator of transcription 3 (Homo sapiens) (P40763 whole entry, looked up): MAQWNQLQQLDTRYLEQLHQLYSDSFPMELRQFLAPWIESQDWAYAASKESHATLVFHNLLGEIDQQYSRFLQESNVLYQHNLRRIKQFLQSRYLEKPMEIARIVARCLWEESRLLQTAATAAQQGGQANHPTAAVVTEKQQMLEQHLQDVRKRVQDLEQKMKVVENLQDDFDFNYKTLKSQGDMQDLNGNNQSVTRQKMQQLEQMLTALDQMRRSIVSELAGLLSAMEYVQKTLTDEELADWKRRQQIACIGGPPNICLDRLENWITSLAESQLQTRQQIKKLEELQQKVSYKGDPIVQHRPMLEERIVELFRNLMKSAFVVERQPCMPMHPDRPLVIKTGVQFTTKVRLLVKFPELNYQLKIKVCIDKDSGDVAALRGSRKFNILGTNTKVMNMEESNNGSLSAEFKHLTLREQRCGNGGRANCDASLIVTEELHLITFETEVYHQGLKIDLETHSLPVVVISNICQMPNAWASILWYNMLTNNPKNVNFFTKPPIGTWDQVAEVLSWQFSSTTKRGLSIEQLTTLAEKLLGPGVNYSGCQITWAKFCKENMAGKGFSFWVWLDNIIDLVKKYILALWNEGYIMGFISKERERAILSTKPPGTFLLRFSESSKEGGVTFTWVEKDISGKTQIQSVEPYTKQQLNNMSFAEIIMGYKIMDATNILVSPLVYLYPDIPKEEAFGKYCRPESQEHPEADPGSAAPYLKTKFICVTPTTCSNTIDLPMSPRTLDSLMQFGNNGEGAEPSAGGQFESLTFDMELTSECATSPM
Procedure, shortened: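 Cis-factorial format: endogenous transcription factors in HepG2 drive transfected reporter units. After 24 h treatment, reporter RNA was reverse-transcribed, amplified, FAM-labelled and HpaI-digested before CE analysis; activity scored in both directions against DMSO.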

[15] = ATG_TA_CIS: Attagene CIS-FACTORIAL HepG2 Assay for human TA Basal Promoter (AID 2282964); details: HepG2 Attagene CIS-factorial TA basal promoter reporter; actives raise or lower the signal
Procedure, shortened: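 Multiplexed mRNA reporter assay, HepG2, 24 h. Reporter cDNA amplified, 6-FAM primer-extended, HpaI-cut, CE-sized; DMSO = negative control and baseline.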

[16] = ATG_TCF_b_cat_CIS: Attagene CIS-FACTORIAL HepG2 Assay for human T-Cell-Factor with beta-catenin (TCF/b-cat) (AID 2282965); details: HepG2 TCF/beta-catenin cis-reporter transcription, actives raise or lower the signal
Procedure, shortened: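 Endogenous TCF/LEF activity read as reporter transcript level via RT-PCR and capillary electrophoresis fluorescence in transfected HepG2, 24 h exposure; gain or loss of signal fitted against DMSO controls.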

[17] = ATG_TGFb_CIS: Attagene CIS-FACTORIAL HepG2 Assay for human Transforming Growth Factor (TGF) (AID 2282967); details: HepG2 Attagene CIS TGFb reporter, mRNA transcription; actives raise or lower the signal
Procedure, shortened: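 Transcript-level reporter readout: HepG2 transfectants, 24 h exposure, RNA to cDNA, reporter-specific PCR, fluorescent primer extension, capillary sizing against ROX standards. Gain- or loss-of-signal relative to DMSO.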

[18] = ATG_VDRE_CIS: Attagene CIS-FACTORIAL HepG2 Assay for human Vitamin D Receptor Element (VDRE) (AID 2282968); details: HepG2 VDRE cis-reporter transcription, actives raise or lower the signal
Procedure, shortened: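 Measures endogenous factor activity through cis-element-driven reporter transcripts in transiently transfected HepG2. Cells are treated 24 h; reporter mRNA is quantified by RT-PCR and capillary electrophoresis; fitting is bidirectional.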

[19] = ATG_SREBP_CIS: Attagene CIS-FACTORIAL HepG2 Assay for human Sterol Regulatory Element Binding (SREBP) (AID 2282962); details: HepG2 Attagene cis-factorial SREBP reporter, mRNA; actives raise or lower the signal
Procedure, shortened: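 In this cis-format assay, HepG2 liver cells express reporters controlled by promoter elements responsive to native transcription factors. Exposure lasts 24 h; reporter mRNA fluorescence from capillary electrophoresis gives the signal, fitted bidirectionally against DMSO.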

[20] = ATG_TAL_CIS: Attagene CIS-FACTORIAL HepG2 Assay for human TAL Basal Promoter (AID 2282966); details: HepG2 Attagene cis-factorial TAL promoter reporter; actives raise or lower the signal;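 further: background control endpoint measuring basal TAL promoter reporter mRNA not a specific factor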
Procedure, shortened: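 Endogenous transcription-factor activity is sensed in HepG2 cells through transfected cis-promoter reporter constructs. After 24 h dosing, reporter transcripts are quantified by RT-PCR and capillary electrophoresis. Gain or loss of signal is fitted relative to DMSO.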

Measured: AC50

Cc1cccc2c1ccc1ccccc12
active: [9] 27.4 µM
not listed: [19] | [20]
inactive: all other assays above

CCC(C)c1nccnc1OC (configuration not stated)
not listed: [12] | [17]
inactive: all other assays above

O=C1C=CC(=O)N1c1cccc(N2C(=O)C=CC2=O)c1
not listed: [12]
inactive: all other assays above

CC1CNCC(C)O1 (configuration not stated)
not listed: [11] | [17]
inactive: all other assays above

CCCC=O
not listed: [12]
inactive: all other assays above

COc1ccccc1NC(=O)c1cc2ccccc2cc1O
inactive: [1] | [2] | [11] | [14] | [15] | [20] | [17]
active: [3] 22.7 µM | [4] 137 µM | [5] 57.3 µM | [6] 23.3 µM | [7] 6.07 µM | [8] 54.8 µM | [9] 1.63 µM | [12] 100 µM | [13] 27.7 µM | [19] 55.5 µM | [16] 123 µM | [18] 6.49 µM

CCCCC(CC)C(=O)OCCOCCOCCOCCOC(=O)C(CC)CCCC (configuration not stated)
active: [7] 27.6 µM | [9] 27.5 µM | [18] 27.8 µM
not listed: [19]
inactive: all other assays above

O=C(Nc1ccc(Cl)c(Cl)c1)c1cc(Cl)cc(Cl)c1O
active: [3] 0.378 µM | [5] 52 µM | [6] 25.8 µM | [7] 1.35 µM | [8] 30.5 µM | [9] 1.49 µM | [11] 0.903 µM | [16] 33.4 µM | [18] 2.27 µM
inactive: [1] | [2] | [4] | [12] | [13] | [19] | [14] | [15] | [17]

CCCCCCCCCCCCCC[n+]1ccccc1
active: [8] 11.1 µM | [9] 11.1 µM | [19] 2.7 µM | [15] 8.99 µM
not listed: [10]
inactive: all other assays above

CC1COCc2cc3c(cc21)C(C)(C)C(C)C3(C)C (configuration not stated)
inactive: [2] | [3] | [4] | [7] | [10] | [16] | [17]
active: [1] 163 µM | [5] 147 µM | [6] 144 µM | [8] 160 µM | [9] 1.23 µM | [11] 164 µM | [12] 73.2 µM | [13] 100 µM | [14] 176 µM | [15] 168 µM | [20] 144 µM | [18] 50.7 µM

O=C(C=C(O)C(F)(F)F)C(F)(F)F
not listed: [9] | [11] | [17]
inactive: all other assays above

COc1ccc(C#N)cc1
not listed: [8] | [17] | [19]
inactive: all other assays above

CCO[Si](C)(C)OCC
not listed: [10] | [12]
inactive: all other assays above

c1cc[nH]c1
not listed: [9] | [10]
inactive: all other assays above

O=S(=O)(O)c1ccc2cc(O)ccc2c1
not listed: [10] | [11] | [12] | [19]
inactive: all other assays above
